Bioassay records from PubChem.
NR3A LBD binder – modulators (binders) of human NR3A ligand-binding domain; NR3A LBD differential scanning fluorimetry, Tm shift; 0% = protein alone, 100% = glycine-bound protein; Tm shift relative to glycine control, % at 25 µM; 340,000 compounds, 2.5% hits;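 active = melting temperature shift of at least 10% of the positive control shift, at one fixed dose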
pCIP destab – lowers stability of the mouse p/CIP coactivator protein; Q05BA5; F442A p/CIP-EGFP cells, EGFP fluorescence, 16 h; decrease of EGFP signal, % at 10 µM; 290,000 compounds, 0.01% hits; AID 1984;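 active = EGFP signal decrease of at least 30% at 10 µM or well 3 SD below plate mean, unless failing retest; inactive = the rest, including hits failing retest or dose response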
MIN6 prolif-1 – inducers of beta-cell replication in MIN6 cells | MIN6 cells proliferation, ATPlite luminescence, 48 h; cells starved in 0.2% serum; 100% = growth in 10% serum | proliferation, % at 10 µM | 330,000 compounds, 0.29% hits;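 active = compounds whose signal lies at least 3.5 SD above the mean of all wells on their plate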;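 note: 0% = DMSO-treated cells in low-serum medium and 100% = 10% serum control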
MPTP inh – permeability transition pore inhibition. isolated mouse mitochondria, Ca2+ swelling absorbance, 30 min. inhibition, % at 10 µM. 360,000 compounds, 1.4% hits;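 active = inhibition of 50% or more, scaled per plate between neutral and stimulator controls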;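 note: 0% = DMSO wells given calcium and 100% = 1 mM EGTA wells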
FAS-TE inh – inhibitors of human fatty acid synthase thioesterase domain | recombinant FAS-TE, OMFH fluorogenic substrate, fluorescence endpoint | inhibition, % at 15 µM | 360,000 compounds, 0.67% hits | AID 602261;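 active = compounds whose normalised, plate-corrected inhibition of enzyme fluorescence in the single-dose primary screen is 50% or more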;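 note: 0% = DMSO with enzyme and 100% = substrate without enzyme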
Target sequence (P49327 whole entry, looked up, the tested form may be a part): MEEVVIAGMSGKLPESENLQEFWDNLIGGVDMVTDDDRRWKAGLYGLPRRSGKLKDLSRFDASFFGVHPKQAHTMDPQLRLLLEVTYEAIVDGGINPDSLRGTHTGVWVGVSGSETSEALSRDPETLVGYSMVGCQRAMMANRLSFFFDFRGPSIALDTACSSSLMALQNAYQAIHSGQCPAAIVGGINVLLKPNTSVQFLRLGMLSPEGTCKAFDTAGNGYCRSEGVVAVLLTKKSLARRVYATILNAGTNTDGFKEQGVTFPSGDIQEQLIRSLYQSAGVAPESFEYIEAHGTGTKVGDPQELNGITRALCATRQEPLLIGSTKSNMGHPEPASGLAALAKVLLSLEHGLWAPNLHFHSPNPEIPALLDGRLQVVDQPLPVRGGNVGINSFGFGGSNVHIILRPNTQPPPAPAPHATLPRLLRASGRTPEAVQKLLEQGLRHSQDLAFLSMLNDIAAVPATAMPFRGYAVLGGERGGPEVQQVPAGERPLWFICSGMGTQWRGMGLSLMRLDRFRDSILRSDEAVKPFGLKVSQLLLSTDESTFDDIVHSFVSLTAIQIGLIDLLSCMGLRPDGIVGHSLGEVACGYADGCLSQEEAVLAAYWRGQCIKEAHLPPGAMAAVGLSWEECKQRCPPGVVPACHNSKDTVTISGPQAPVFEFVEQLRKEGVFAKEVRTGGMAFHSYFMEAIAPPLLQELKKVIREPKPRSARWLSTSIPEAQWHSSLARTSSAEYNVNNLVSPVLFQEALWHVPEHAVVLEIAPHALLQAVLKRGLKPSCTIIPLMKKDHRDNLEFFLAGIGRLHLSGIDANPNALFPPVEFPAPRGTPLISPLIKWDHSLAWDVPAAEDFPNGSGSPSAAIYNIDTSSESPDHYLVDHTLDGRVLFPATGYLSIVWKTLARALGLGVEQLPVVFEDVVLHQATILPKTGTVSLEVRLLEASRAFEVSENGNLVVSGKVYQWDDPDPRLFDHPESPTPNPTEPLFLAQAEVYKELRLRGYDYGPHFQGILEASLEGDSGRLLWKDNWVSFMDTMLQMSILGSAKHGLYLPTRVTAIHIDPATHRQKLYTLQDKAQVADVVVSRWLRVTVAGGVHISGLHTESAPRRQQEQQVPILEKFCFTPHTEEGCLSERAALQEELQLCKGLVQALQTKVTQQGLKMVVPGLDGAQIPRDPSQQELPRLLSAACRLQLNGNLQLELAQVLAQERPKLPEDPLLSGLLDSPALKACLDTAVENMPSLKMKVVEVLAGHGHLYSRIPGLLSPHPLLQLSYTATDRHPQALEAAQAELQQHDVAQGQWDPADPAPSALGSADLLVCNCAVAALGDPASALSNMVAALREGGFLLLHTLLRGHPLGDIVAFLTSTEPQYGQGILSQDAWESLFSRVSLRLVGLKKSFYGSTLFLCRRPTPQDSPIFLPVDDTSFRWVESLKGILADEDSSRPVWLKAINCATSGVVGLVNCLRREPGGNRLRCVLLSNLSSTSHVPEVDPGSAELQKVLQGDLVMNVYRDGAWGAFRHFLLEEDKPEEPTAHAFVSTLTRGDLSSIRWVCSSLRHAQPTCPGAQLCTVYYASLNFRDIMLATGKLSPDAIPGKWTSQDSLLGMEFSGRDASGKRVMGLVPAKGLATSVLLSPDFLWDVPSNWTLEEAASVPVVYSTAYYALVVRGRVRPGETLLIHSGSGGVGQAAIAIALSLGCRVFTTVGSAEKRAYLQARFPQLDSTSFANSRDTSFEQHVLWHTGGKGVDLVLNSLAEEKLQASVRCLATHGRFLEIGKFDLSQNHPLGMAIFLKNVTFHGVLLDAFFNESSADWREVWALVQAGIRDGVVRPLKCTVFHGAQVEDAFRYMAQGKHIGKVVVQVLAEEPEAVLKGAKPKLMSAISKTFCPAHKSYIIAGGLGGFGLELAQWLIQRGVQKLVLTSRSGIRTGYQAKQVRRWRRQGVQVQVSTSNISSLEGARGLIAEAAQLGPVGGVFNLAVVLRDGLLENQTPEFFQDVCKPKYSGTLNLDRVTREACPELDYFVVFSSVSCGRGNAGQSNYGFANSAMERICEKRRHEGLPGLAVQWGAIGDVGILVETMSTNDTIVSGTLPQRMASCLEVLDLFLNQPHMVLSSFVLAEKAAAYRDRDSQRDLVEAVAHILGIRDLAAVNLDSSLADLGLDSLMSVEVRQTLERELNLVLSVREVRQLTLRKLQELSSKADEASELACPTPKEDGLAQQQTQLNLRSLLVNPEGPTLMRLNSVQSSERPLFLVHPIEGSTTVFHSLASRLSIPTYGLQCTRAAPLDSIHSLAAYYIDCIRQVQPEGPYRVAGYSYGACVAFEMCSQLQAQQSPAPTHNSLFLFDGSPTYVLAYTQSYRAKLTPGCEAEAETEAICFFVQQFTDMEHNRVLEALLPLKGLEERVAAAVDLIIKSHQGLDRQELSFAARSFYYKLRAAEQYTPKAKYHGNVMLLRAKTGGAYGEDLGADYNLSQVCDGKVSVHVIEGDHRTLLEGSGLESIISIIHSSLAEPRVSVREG
MIN6 prolif-2 – MIN6 beta-cell replication induction, confirmed; shares compounds with MIN6 prolif-1; 920 tested, under 10 active; proliferation increase, % at 50 µM; MIN6 beta-cell proliferation, ATPlite luminescence, 48 h; cells kept in 0.2% serum; scaled between 0.2% and 10% serum;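 active = proliferation increase above 40% at any of the four tested concentrations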
* marks the source's active call; other numbers are inactive results; / = no result shown. A selection: hits, their analogues and other compounds. The true share with any hit is near 4.1%.

SMILES	NR3A LBD binder	pCIP destab	MIN6 prolif-1	MPTP inh	FAS-TE inh	MIN6 prolif-2
N#Cc1nc(-c2ccco2)oc1NCc1ccccc1Cl	6	-2	4.6*	5	8	3
Cc1cc(NS(=O)(=O)c2ccc(NC(=O)/C=C/c3ccccc3)cc2)no1	-7	-6	-2	0	-7	/
COc1ccc(CCC(=O)OCC(=O)NCc2ccc(OC)c(OC)c2)cc1OC	-1	/	9.2*	0	-6	2
COc1ccc(N2CSC(=S)N(c3ccc(OC)cc3)C2)cc1	/	/	/	3	3	/
Cc1c(NC(=O)C(C)OC(=O)CC2CC3CCC2C3)c(=O)n(-c2ccccc2)n1C (stereo not given)	0	-5	9.1*	1	-4	-2
COc1ccc2[nH]c3c(c2c1)CCN1C(=O)C(CC(=O)NC(C)(C)C)C[C@H](C(=O)N2CCCCC2)[C@@]31CCc1ccccc1 (stereo not given in full)	0	/	/	0	23	/
Cc1c(C(=O)N2CCCC2)sc(NC(=O)c2ccc(Cl)cc2)c1C#N	-6	-8	-3	18	-2	/
O=C(c1ccccc1)N1CCCC(c2ccc(Cl)cc2)=N1	-1	9	5.4*	1	18	-6
CCOC(=O)C1CCN(C(=O)C2(NC(=O)Nc3ccc(F)cc3F)CCCCC2)CC1	1	1	7.6*	-1	-6	-1
COc1ccc([N+](=O)[O-])cc1NC(=O)c1ccc(N2C(=O)CCC2=O)cc1	-1	0	7.8*	3	7	0
CCCN1Cc2cccc(C(=O)Nc3ccc4c(c3)OCO4)c2C1=O	3	1	11*	1	3	0
CCCn1c(N)c(C(=O)COC(=O)/C=C/c2ccc(OC(F)F)c(OC)c2)c(=O)[nH]c1=O	3	/	7.4*	-2	-9	-1
COc1ccc(CN(C)C(=O)[C@H]2O[C@@H](n3ccc(N)nc3=O)[C@H](O)[C@@H]2O)cc1OC	/	/	/	-3	-6	/
CCc1ccc(CN2CCC(Oc3cc(C(=O)NC4CC4)ccc3OC)CC2)cc1	/	/	/	0	-1	/
C/C(=N/NC(=O)c1ccc(Br)s1)c1ccncc1	1	5	15*	0	-2	3
COc1ccc([N+](=O)[O-])cc1NCc1cccnc1	0	-3	11*	0	-2	2
COc1ccc(C(O)c2ncc(-c3ccc4ccccc4c3)[nH]2)cc1F (stereo not given)	/	/	/	1	-1	/
COc1ccc2nc(SCC(=O)NCc3ccccc3)[nH]c2c1	1	-6	2	2	-3	/
COc1ccc(C)cc1-n1nnnc1SCc1csc(C)n1	1	-4	1	1	-8	/
O=C(c1cnsn1)N1CCC(CO)(Cc2cccc(F)c2)CC1	0	-16	8.2*	1	-3	-1
COC(=O)CSc1nnc(-c2ccco2)n1-c1ccc(C)cc1	1	4	7.4*	-1	-9	2
CC(=O)Nc1n[nH]c(S(=O)(=O)Cc2ccc(Cl)cc2Cl)n1	2	-2	8.0*	0	-11	1
Cc1ccc(NC(=O)C2CCN(S(=O)(=O)c3ccc4c(c3)OCCO4)CC2)c(O)c1	-15	/	-1	-2	-1	/
C=CCNc1nc2cc(-c3cccc(Cl)c3)sc2c(=O)n1C	/	/	/	1	7	/
COC(=O)C[C@@H]1CC[C@H](NC(=O)Nc2cccc(F)c2)[C@@H](CO)O1	/	/	/	1	/	/
SMILES	NR3A LBD binder	pCIP destab	MIN6 prolif-1	MPTP inh	FAS-TE inh	MIN6 prolif-2
O=C1/C(=C/c2ccccn2)SC(=S)N1Nc1ncc(C(F)(F)F)cc1Cl	-5	/	/	-2	-6	/
CC(=O)Nc1cc(C(=O)N(C)Cc2ccccc2)ccc1S(=O)(=O)c1ccc(C)cc1	3	-9	13*	2	-2	-3
Cc1cccc(C)c1-n1nnnc1C1(C)CCC(=O)N1CC(F)(F)F (stereo not given)	/	/	/	1	-3	/
C[C@@H]1CN([C@H](C)CO)C(=O)CCCn2cc(nn2)CO[C@H]1CN(C)C(=O)C1CCCCC1	/	/	/	1	-9	/
COc1ccc(C(=O)N2CCC2)cc1S(=O)(=O)NCc1ccc(Cl)cc1	0	/	8.2*	0	-4	-2
Cc1oc(-c2ccccc2)cc1C(=O)Nc1ccccc1	4	8	-3	-3	12	/
Cn1c(=O)c2cc(NC(=S)NC3CC3)ccc2n1Cc1cccc(C(F)(F)F)c1	/	/	/	1	-1	/
CC(CN1CCCCC1)NC(=O)c1scnc1-c1ccccc1 (stereo not given)	/	/	/	-1	-2	/
CCNS(=O)(=O)c1ccc(CCC(=O)Nc2ccc3c(c2)OCO3)cc1	1	6	-2	0	-2	/
CC(C)NC(=O)N1Cc2cc(C(=O)NC3CCCC3)nc(-c3cccc(-c4cccnc4)c3)c2[C@H]1CCO	/	/	/	-2	-5	/
CCC(C)(C)n1nnnc1CN(Cc1cc2cc(OC)c(OC)cc2[nH]c1=O)C1CCCC1	0	-11	7.2*	-1	3	2
CC(C)n1nnnc1C1c2ccccc2C(=O)N1CCOc1ccccc1 (stereo not given)	/	/	/	1	-5	/
Cc1cccc(S(=O)(=O)c2c(N)n(/N=C/c3ccccc3)c3nc4ccccc4nc23)c1	2	-7	-2	4	25	/
O=C(c1ccoc1)N1CCC2(CC1)Oc1ccc(Cl)cc1C(=O)C21CC(c2ccc(Cl)cc2)=NO1 (stereo not given)	1	8	-8	2	14	/
COc1ccc(C2(C)NC(=O)N(Cc3cc(Cl)cc4c3OCOC4)C2=O)cc1OC (stereo not given)	-3	-7	15*	3	6	-6
Cc1cccc(Nc2ccc(S(=O)(=O)N3CCOCC3)cc2[N+](=O)[O-])c1	-2	/	-3	0	25	/
O=C(/C=C/[C@H]1O[C@@H](n2cnc3c(NC(=O)c4ccccc4)ncnc32)[C@H](O)[C@@H]1O)NCc1cccc2ccccc12	/	/	/	0	-3	/
CC(C)n1ncc2c(C(=O)NCc3cccnc3)cc(C3CC3)nc21	-1	/	11*	-2	-6	-2
O=C(N/N=C/c1ccc(OC(=O)c2ccccc2)c([N+](=O)[O-])c1)c1ccc(O)cc1	26*	-14	-6	0	-2	/
CN(CC(=O)NC(=O)NC1CCCCC1)CC(=O)Nc1ccccc1C(F)(F)F	/	/	/	-1	-2	/
CCCn1c(=N)c(S(=O)(=O)c2ccc(F)cc2)cc2c(=O)n3ccccc3nc21	2	-7	17*	-1	21	-6
Cc1ccc(C(=O)O)cc1NC(=O)c1cccs1	2	9	-2	1	-9	/
Cn1c2ccccc2n2c(=O)c(Cl)c(-c3ccccc3)c(C#N)c12	9	-4	7.9*	2	2	-4
Cc1ccc(Nc2nc3c(c(=O)[nH]2)CCCC3)cc1	2	10	5.8*	0	-5	-3
COc1cc(S(=O)(=O)NC2CCCCC2C)ccc1-n1cnnn1 (stereo not given)	2	-5	7.6*	-1	2	-4
